The values below come from PubChem BioAssay (NCI).

SMILES strings stand for the structures. Compounds without any hit were thinned out: in the full panel of roughly 83,000, 20% have a hit.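 Interpretation: 100, growth as untreated; towards 0, rising growth inhibition; 0, no net growth; 0 to -100, cell death. Compounds scoring below 10 were considered active.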 Unmarked numbers belong to inactive results. The source made the active and inactive calls.

The subject of the test is OVCAR-5 ovarian. As to the kind of experiment: NCI-60 one-dose screen, 48 h (100 = growth as untreated, 0 = no growth, -100 = all killed). Conditions: 10 µM unless noted.
For `N=C(N)c1ccc(-c2ccc(-c3ccc(Cl)cc3)o2)nc1`, the growth is -83.8% (active).

For the compound `NC(=O)c1c(NC(=O)c2ccc(OCC3CCCO3)cc2)sc2c1CCCC2` (stereo unspecified), the growth is 101%. To `Cc1cc(-c2ccccc2)c(C)n1Cc1ccc(Cl)cc1` belongs 64.5%; to `Clc1cccc(Cl)c1Cn1c(-c2cncs2)nc2ccccc21`, 94%. With `Cc1ccc(Cn2c(-c3nonc3N)nc3ccccc32)cc1` the figure was 81.2%; with `CC/C(=C(\c1ccc(O)cc1)c1ccc(OCCN(C)CCN(C)C(=O)CCC(=O)c2c(C)[nH]c(/C=C3\N=C(c4ccc[nH]4)C=C3OC)c2C)cc1)c1ccccc1`, 99.6%. For `NC(N)=NC(N)=Nc1ccccc1-c1ccccc1`, the growth is 110%.

Take `COc1cc(/C=C/C(=O)c2ccc(NC(=O)CN3CCN(c4cc5c(cc4F)c(=O)c(C(=O)O)cn5C4CC4)CC3)cc2)cc(OC)c1OC`: the growth is 16.9%.

For the compound `COc1ccc(-c2nc(-c3ccccc3)c(-c3ccccc3)n2C2CC2)cc1OC1CCCCC1`, the growth was 83%. To `CCOC(=O)[C@H](CSSc1ncnc2cc[nH]c12)NC(=O)[C@@H](C)c1ccc2cc(OC)ccc2c1` belongs 27.3%; to `COC(=O)c1ccc2nc(-c3cc4ccccc4n3C)n(CCCCOc3cc4c(cc3OC)C(=O)N3CCC[C@H]3C=N4)c2c1`, -1.18% (active); to `COc1cc2c(cc1OC)C1(C)N(CC2)C(=O)OC1(C)C` (stereo unspecified), 107%.

As for `CN1CCN(c2ccc3cc(-c4nc5ccccc5[nH]4)c(=O)oc3c2)CC1`, the growth was 102%. As for `Nc1c(C(=O)Nc2cccc(C(F)(F)F)c2)sc2nc3c(cc12)CCCCC3`, the growth was 35.5%. Consider `COC1=CC(c2ccc[nH]2)=N/C1=C\c1[nH]c(C)c(CCCn2cc(CCCCCCCCC[C@@H]3Cc4cc(O)ccc4C4CC[C@]5(C)[C@@H](O)CC[C@H]5C43)nn2)c1C` (stereo partly specified), for which the growth is 32%. In the case of `O=C(CN1CCN(c2cc3c(cc2F)c(=O)c(C(=O)O)cn3C2CC2)CC1)Nc1ccc(C(=O)/C=C/c2ccccc2)cc1`, the growth is 82.6%. Regarding `Cc1cc(Cl)ccc1OC(C)C(=O)Nc1nnc(C2CC2)s1` (stereo unspecified), the growth is 98.7%. `COc1ccc(/C(=N/O)c2cc(F)c(F)c(OC)c2F)cc1O`: the growth is 52.1%. For `COc1ccc(C(=O)c2cc(OC)c(OC)c(OC)c2)cc1/C=C/C(=O)c1ccc2c(c1)OCO2`, the growth was -16.7% (active).

As to `CSc1ccccc1C#C/C=C\C#Cc1ccccc1N1CCCCC1=O`, the growth was 96.7%. As for `CCCCCCC[C@@H](O)CC(=O)N[C@H](CCCCN)C(=O)N[C@H](Cc1c[nH]c2ccccc12)C(=O)NC(CCCCN)C(=O)N[C@H](CC(C)C)C(=O)N[C@H](Cc1ccccc1)C(=O)N[C@H](CCCCN)C(=O)N[C@H](CCCCN)C(=O)N[C@H](CC(C)C)C(=O)N1CCCC1C(=O)N[C@H](CCCCN)C(=O)N[C@H](Cc1ccccc1)C(=O)N[C@H](CC(C)C)C(=O)N[C@H](Cc1c[nH]cn1)C(=O)N[C@H](CC(C)C)C(=O)N[C@H](C)C(=O)N[C@H](CCCCN)C(=O)N[C@H](CCCCN)C(=O)N[C@H](Cc1ccccc1)C(=O)O` (stereo partly specified), the growth is -63% (active). With `Cc1ccc2c(c1)ncn2-c1ncnc2c1CC(C)c1ccccc1N2C` (stereo unspecified), the growth was 54.8%. As to `CCOC(=O)c1cc(/C(=N\O)c2cc(OC)c(OC)c(OC)c2)n2c(C)cccc12`, the growth is 73.2%. To `Nc1c(C(=O)Nc2cccc(C(F)(F)F)c2)sc2nc3c(cc12)CCCCCC3` belongs 12.8%; to `Cc1ccc(Cn2c(-c3cccs3)nc3ccccc32)cc1`, 98.8%.

For the compound `CCC(=O)Oc1ccc2c(c1)CC[C@@H]1[C@@H]2CC[C@]2(C)C[C@H](OC(=O)CC)C[C@@H]12`, the growth was 98.4%. As for `COc1ccc2c(c1)C(C)Cc1c(N(C)C)ncnc1N2C` (stereo unspecified), the growth was 73.2%. To `Cc1cc2c(C(C)C)c(O)c(O)c(C=NCCCCCCC(=O)O)c2c(O)c1-c1c(C)cc2c(C(C)C)c(O)c(O)c(C=NCCCCCCC(=O)O)c2c1O` belongs 55.9%; to `COC(=O)CCCCCCN=Cc1c(O)c(O)c(C(C)C)c2cc(C)c(-c3c(C)cc4c(C(C)C)c(O)c(O)c(C=NCCCCCCC(=O)OC)c4c3O)c(O)c12`, 21.7%. Take `C=CCc1cc(Cl)cc2c(OC(C)=O)c(C(C)=O)c(-c3ccccc3)nc12`: the growth is 111%. On to `CCN1C(=O)N[C@H]2[C@@H]3NC(=O)c4ccc(Cl)n4[C@@H]3C[C@]21O`, for which the growth was 24.5%.
